# Results from PubChem BioAssay (NCATS).
# Records with an inconclusive call do not appear. Where a call stands in place of a potency, no number is given. Unmarked numbers belong to inactive results. The source made the active and inactive calls. The call rests on the fitted dose curve; in most records, active means well fitted curve in the direction sought with a large enough effect; inconclusive means small, poorly fitted or top-dose-only effect, or another doubt; inactive means no such curve, though single readings can be large; an effect the other way counts as inactive or inconclusive.
# Key:
# MCC-13 = assay: qHTS assay to identify novel small-molecules to repurpose for Merkel cell carcinoma treatment (AID 1296009); conditions: MCC and control cell lines, CellTiter-Glo viability, 72 h; series mostly up to 46 µM; further: nearly all actives have a fitted effect of over 60% in size
# How it was run: (§1)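 Dose-response viability screen; 72 hr exposure at 37 degree celsius; CellTiter-Glo added, 10 min room temperature, luminescence read; RLUs scaled between no-cell and DMSO wells.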
# MCC-26 = assay: as above; conditions: MCC and control cell lines, CellTiter-Glo viability, 72 h; series mostly up to 46 µM
# How it was run: as §1
# MKL-1 = assay: as above; conditions: MCC and control cell lines, CellTiter-Glo viability, 72 h; series mostly up to 46 µM
# How it was run: as §1
# MKL-2 = assay: as above; conditions: MCC and control cell lines, CellTiter-Glo viability, 72 h; series mostly up to 46 µM
# How it was run: as §1
# UISO = assay: as above; conditions: MCC and control cell lines, CellTiter-Glo viability, 72 h; series mostly up to 46 µM
# How it was run: as §1
# WaGa = assay: as above; conditions: MCC and control cell lines, CellTiter-Glo viability, 72 h; series mostly up to 46 µM
# How it was run: as §1
# C33A = assay: Primary qHTS to identify gynecologic anti-cancer compounds using libraries of approved drugs and bioactive compounds (AID 1345084); conditions: Gynecologic cancer cell panel viability, ATPlite luminescence, 48 h; series mostly up to 57.5 µM; further: nearly all actives have a fitted effect of over 55% in size; further: potency means the concentration at half of the fitted maximal effect
# How it was run: (§2)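 Cells, 1,000 per well, were allowed to settle for 16 h at 37 C before compound addition. Five concentrations were tested for 48 h, and viability was read by ATPlite luminescence after 15 min at room temperature.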
# Es-2 = assay: as above; conditions: Gynecologic cancer cell panel viability, ATPlite luminescence, 48 h; series mostly up to 57.5 µM
# How it was run: as §2
# HeLa = assay: as above; conditions: Gynecologic cancer cell panel viability, ATPlite luminescence, 48 h; series mostly up to 57.5 µM
# How it was run: as §2
# Hek293T = assay: as above; conditions: Gynecologic cancer cell panel viability, ATPlite luminescence, 48 h, control line for the selectivity index; series mostly up to 57.5 µM
# How it was run: as §2
# JEG-3 = assay: as above; conditions: Gynecologic cancer cell panel viability, ATPlite luminescence, 48 h; series mostly up to 57.5 µM
# How it was run: as §2
# OV90 = assay: as above; conditions: Gynecologic cancer cell panel viability, ATPlite luminescence, 48 h; series mostly up to 57.5 µM
# How it was run: as §2
# PA-1 = assay: as above; conditions: Gynecologic cancer cell panel viability, ATPlite luminescence, 48 h; series mostly up to 57.5 µM
# How it was run: as §2
# SKOV3 = assay: as above; conditions: Gynecologic cancer cell panel viability, ATPlite luminescence, 48 h; series mostly up to 57.5 µM
# How it was run: as §2
# Tov-21-G = assay: as above; conditions: Gynecologic cancer cell panel viability, ATPlite luminescence, 48 h; series mostly up to 57.5 µM
# How it was run: as §2
# Tov112D = assay: as above; conditions: Gynecologic cancer cell panel viability, ATPlite luminescence, 48 h; series mostly up to 57.5 µM
# How it was run: as §2
# CASKI = assay: as above; conditions: Gynecologic cancer cell panel viability, ATPlite luminescence, 48 h; series mostly up to 57.5 µM
# How it was run: as §2
# CAOV3 = assay: as above; conditions: Gynecologic cancer cell panel viability, ATPlite luminescence, 48 h; series mostly up to 57.5 µM
# How it was run: as §2
SMILES,Potency (MCC-13),Potency (MCC-26),Potency (MKL-1),Potency (MKL-2),Potency (UISO),Potency (WaGa),Potency (C33A),Potency (Es-2),Potency (HeLa),Potency (Hek293T),Potency (JEG-3),Potency (OV90),Potency (PA-1),Potency (SKOV3),Potency (Tov-21-G),Potency (Tov112D),Potency (CASKI),Potency (CAOV3)
CC(C)(O)CC(=O)NCCn1ccc2ncnc(Nc3ccc(Oc4cccc(C(F)(F)F)c4)c(Cl)c3)c21,inactive,inactive,inactive,inactive,inactive,inactive,inactive,inactive,inactive,inactive,inactive,inactive,inactive,22.4 µM (active),inactive,inactive,–,–
Cc1cc(CS(=O)(=O)c2ccccc2)cc(OCc2ccc(CN3CCC[C@H]3CO)cc2)c1,inactive,inactive,inactive,inactive,inactive,inactive,–,–,–,–,–,–,–,–,–,–,–,–
COc1nccc(-c2c(-c3ccc(F)cc3)ncn2C2CCNCC2)n1,inactive,inactive,inactive,inactive,inactive,inactive,inactive,inactive,inactive,inactive,inactive,–,–,inactive,–,inactive,inactive,–
CCCCCOC(=O)Nc1nc(=O)n([C@@H]2O[C@H](C)[C@@H](O)C2O)cc1F (some centres undefined),inactive,inactive,inactive,inactive,inactive,inactive,–,–,–,–,–,–,–,–,–,–,–,–
CC[C@H](C)C(=O)O[C@H]1C[C@H](O)C=C2C=C[C@H](C)[C@H](CC[C@@H](O)C[C@@H](O)CC(=O)O)[C@H]21,inactive,inactive,inactive,inactive,inactive,inactive,–,–,–,–,–,–,–,–,–,–,–,–
CCNC(=O)Nc1ccc(Oc2ncnc(N)c2C=NOC)cc1Cl,inactive,inactive,inactive,inactive,inactive,inactive,–,–,–,–,–,–,–,–,–,–,–,–
CN1CCC[C@H]1CCO[C@](C)(c1ccccc1)c1ccc(Cl)cc1,inactive,inactive,inactive,inactive,inactive,inactive,–,–,–,–,–,–,–,–,–,–,–,–
NC(=O)c1nnn(Cc2cc(Cl)c(C(=O)c3ccc(Cl)cc3)c(Cl)c2)c1N,inactive,inactive,inactive,inactive,inactive,inactive,–,–,–,–,–,–,–,–,–,–,–,–
Cn1c(=O)c(Oc2ccc(F)cc2F)cc2cnc(NC3CCOCC3)nc21,inactive,inactive,inactive,inactive,inactive,inactive,–,–,–,–,–,–,–,–,–,–,–,–
CC(C)(F)C[C@H](N[C@@H](c1ccc(-c2ccc(S(C)(=O)=O)cc2)cc1)C(F)(F)F)C(=O)NC1(C#N)CC1,inactive,inactive,inactive,inactive,inactive,inactive,–,–,–,–,–,–,–,–,–,–,–,–
CC[C@H](C=C[C@@H](C)[C@H]1CC[C@H]2[C@@H]3CC=C4C[C@@H](O)CC[C@]4(C)[C@@H]3CC[C@]12C)C(C)C,inactive,inactive,inactive,inactive,inactive,inactive,–,–,–,–,–,–,–,–,–,–,–,–
O=C1CCCC(=O)C1C(=O)c1ccc(C(F)(F)F)cc1[N+](=O)[O-],inactive,inactive,inactive,inactive,inactive,inactive,–,–,–,–,–,–,–,–,–,–,–,–
Cc1cc(C(C)Nc2ccccc2)c2nc(N3CCOCC3)cc(=O)n2c1 (centres undefined),inactive,inactive,inactive,inactive,inactive,inactive,inactive,inactive,inactive,inactive,inactive,inactive,inactive,inactive,inactive,inactive,–,–
c1ccc(-c2oc3ncnc(NC[C@@H]4CCCO4)c3c2-c2ccccc2)cc1,inactive,inactive,inactive,inactive,inactive,inactive,inactive,inactive,inactive,inactive,inactive,inactive,inactive,inactive,inactive,–,inactive,–
CN1CCN(c2cccc(Nc3nc4c(-c5ccc(S(C)(=O)=O)cc5)cccn4n3)c2)CC1,inactive,inactive,inactive,inactive,inactive,inactive,inactive,inactive,inactive,inactive,inactive,inactive,inactive,2.82 µM (active),–,inactive,inactive,inactive
CNc1nc(Nc2ccc(C(=O)N3CCOCC3)cc2OC)ncc1Cl,inactive,inactive,inactive,inactive,inactive,inactive,inactive,inactive,inactive,inactive,–,–,inactive,inactive,inactive,inactive,inactive,–
